{"source": "PubChem BioAssay AID686979", "about": "(National Center for Advancing Translational Sciences (NCATS), 2013)", "note": "Screen size: about 420,000 compounds; about 50,000 (12%) were called active. Inconclusive results (about 26%) are left out. The call rests on the fitted dose curve; in most records, active means well fitted inhibition curve with a large enough effect; inconclusive means small, poorly fitted or top-dose-only effect; inactive means flat fitted curve, though single readings scatter. The full list was thinned out, with actives kept by preference. On the % scale 0 is the no-effect control and ±100 the full control effect; potency means the concentration at half of the fitted maximal effect."}
{"assay": "qHTS for Inhibitors of human tyrosyl-DNA phosphodiesterase 1 (TDP1): qHTS in cells in presence of CPT; further: nearly all actives have a fitted effect of over 55% in size", "settings": "chicken DT40 Tdp1-/-;hTDP1 cells + 20 nM CPT, ATP luminescence, 48 h; series mostly up to 46.2 µM; activity change, negative = growth inhibition: at the top concentration", "procedure,_shortened": "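Chicken DT40 Tdp1-/- cells complemented with human TDP1, 400 cells/well, exposed to compounds plus 20 nM camptothecin for at least 48 h at 37 C; viability read as ATP content by CellTiter-Glo luminescence.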"}
{"smiles": "O=c1ccn([C@@H]2O[C@H](CNS(=O)(=O)c3cc4ccccc4s3)[C@@H](O)[C@H]2O)c(=O)[nH]1", "activity change, negative = growth inhibition": "-10.7% (inactive)"}
{"smiles": "O=C(Nc1ccn(Cc2ccc(F)cc2)n1)c1ccncc1", "Potency": "18.4 µM (active)"}
{"smiles": "CCOC(=O)C1=C(N)N2C(=O)C(C)SC2=C(C(=O)OCC)C1c1cc(OC)c(OC)c(OC)c1", "note": "(stereo not given)", "activity change, negative = growth inhibition": "4.66% (inactive)"}
{"smiles": "CCc1ccc(-c2nn(-c3ccccc3C)cc2C(=O)N2CCN(C3CCS(=O)(=O)C3)CC2)cc1", "note": "(stereo not given)", "activity change, negative = growth inhibition": "-7.22% (inactive)"}
{"smiles": "NS(=O)(=O)c1ccc(NC(=O)CSc2nnc3c(n2)[nH]c2ccccc23)cc1", "activity change, negative = growth inhibition": "-21.2% (inactive)"}
{"smiles": "COc1cccc(C(O)Cc2nc3ccccc3n2C)c1OC", "note": "(stereo not given)", "activity change, negative = growth inhibition": "11.4% (inactive)"}
{"smiles": "Cc1cc(NC(=O)/C=C/C(=O)N(c2ccccc2C)C(C(=O)NC2CCCC2)c2ccc(F)cc2)no1", "note": "(stereo not given)", "Potency": "20.6 µM (active)"}
{"smiles": "COc1ccc2[nH]c(C(=O)N3CCN(C)CC3)c(C)c2c1", "activity change, negative = growth inhibition": "16.8% (inactive)"}
{"smiles": "COc1ccc2c(c1)CCCO[C@]21O[C@H](CCO)C[C@H](O)[C@H]1O", "activity change, negative = growth inhibition": "-1.84% (inactive)"}
{"smiles": "CCC(C)NC(=O)C1c2ccccc2C(=O)N1Cc1ccccc1", "note": "(stereo not given)", "activity change, negative = growth inhibition": "-9.45% (inactive)"}
{"smiles": "CCCCc1nnc(NC(=O)CSc2nc(C)cc(=O)[nH]2)s1", "activity change, negative = growth inhibition": "-8% (inactive)"}
{"smiles": "O=Cc1c(Nc2ccccc2Cl)nc2ccccn2c1=O", "activity change, negative = growth inhibition": "9.71% (inactive)"}
{"smiles": "Cc1ccccc1CSc1nc(-c2ccccc2)nc2c1Cc1c(CO)cnc(C)c1O2", "activity change, negative = growth inhibition": "6.78% (inactive)"}
{"smiles": "O=C(CSCc1ccccc1)N1CCc2ccccc21", "activity change, negative = growth inhibition": "-9.01% (inactive)"}
{"smiles": "C(#CCN1CCOCC1)CCCN1CCOCC1", "activity change, negative = growth inhibition": "-14% (inactive)"}
{"smiles": "CCOc1ccccc1NC(=O)CCc1nnc2ccc(NCc3ccco3)nn12", "activity change, negative = growth inhibition": "-5.44% (inactive)"}
{"smiles": "OC[C@@H]1CN(Cc2ccc(Cl)cc2)C[C@H](n2cnc3c(NCc4ccncc4)ncnc32)O1", "activity change, negative = growth inhibition": "-15.7% (inactive)"}
{"smiles": "Clc1ccc(Cn2ncc3c(NCc4cccnc4)ncnc32)cc1", "Potency": "20.6 µM (active)"}
{"smiles": "Cc1ccc2oc(=O)c3cnn(CC(=O)N4CCN(c5ccccn5)CC4)c3c2c1", "activity change, negative = growth inhibition": "-12.3% (inactive)"}
{"smiles": "CC(=O)OCCOCn1cnn2c(=O)c(Br)c(C)nc12", "activity change, negative = growth inhibition": "1.1% (inactive)"}
{"smiles": "Nc1cc(N)nc(SCc2cccc(F)c2)n1", "activity change, negative = growth inhibition": "1.43% (inactive)"}
{"smiles": "COc1ccc(CC(NC(C)=O)C(=O)NC2CCN(C(=O)c3ccc(Cl)cc3)CC2)cc1", "note": "(stereo not given)", "activity change, negative = growth inhibition": "8.85% (inactive)"}
{"smiles": "O=C(NN=CC=Cc1ccccc1)C(O)C(O)C(=O)NN=CC=Cc1ccccc1", "note": "(stereo not given)", "activity change, negative = growth inhibition": "13.1% (inactive)"}
{"smiles": "Cc1ccc(NC(=O)CC2S/C(=N/N=C3\\CCCc4ccccc43)NC2=O)cc1", "note": "(stereo not given)", "activity change, negative = growth inhibition": "-0.71% (inactive)"}
{"smiles": "CCN1C[C@@H]2[C@@H]3C(=O)N(C)C(=O)[C@@H]3[C@](C)(C1=O)N2C(=O)c1ccccc1", "activity change, negative = growth inhibition": "-2.52% (inactive)"}
{"smiles": "CCOc1cc(/C=C2\\C(=N)N3N=C(C)SC3=NC2=O)ccc1OCCOc1ccccc1", "Potency": "inactive"}
{"smiles": "O=C(Nc1nnc(C2CC(=O)N(c3ccc(Cl)cc3)C2)s1)c1ccco1", "note": "(stereo not given)", "activity change, negative = growth inhibition": "-24% (inactive)"}
{"smiles": "Cc1ccc(Oc2cc(NC(=O)CCCn3nc(C)c([N+](=O)[O-])c3C)cc([N+](=O)[O-])c2)cc1", "Potency": "16.4 µM (active)"}
{"smiles": "Cn1nc(C(F)(F)F)c2cc(C(=O)N3CCOCC3)sc21", "activity change, negative = growth inhibition": "6.01% (inactive)"}
{"smiles": "O=S(=O)(c1cccs1)N1CCN(Cc2ccccc2)CC1", "activity change, negative = growth inhibition": "-12.6% (inactive)"}
{"smiles": "Cc1nc2sc(C)c(C)n2c(=O)c1S(=O)(=O)NCCc1ccc(Cl)cc1", "activity change, negative = growth inhibition": "-14.2% (inactive)"}
{"smiles": "OCC(O)CN(c1ccccc1)c1ccccc1", "note": "(stereo not given)", "activity change, negative = growth inhibition": "-5.37% (inactive)"}
{"smiles": "CCCCCn1c(=O)[nH]c2cc(C(=O)Nc3cc(C)cc(C)c3)ccc2c1=O", "Potency": "4.11 µM (active)"}
{"smiles": "COc1ccc(C(=O)COC(=O)c2ccc3ccccc3n2)cc1", "Potency": "20.6 µM (active)"}
{"smiles": "O=CN1CCN(C(=O)c2ccc(Br)o2)CC1", "activity change, negative = growth inhibition": "-0.819% (inactive)"}
{"smiles": "CN(C)CCCOc1ccc(-c2ccc3nccn3c2)cn1", "activity change, negative = growth inhibition": "11.3% (inactive)"}
{"smiles": "CC(C)Cn1c(N2CCN(C(=O)/C=C/c3ccccc3)CC2)nc2ccccc21", "Potency": "18.4 µM (active)"}
{"smiles": "C[C@H](NS(=O)(=O)c1ccc(Cl)cc1)C(=O)OCC(=O)N1CCOCC1", "activity change, negative = growth inhibition": "-9.84% (inactive)"}
{"smiles": "O=C1[C@H]2[C@@H](c3ccc(C(F)(F)F)cc3)N[C@]3(CCCN(Cc4ccc(Cl)cc4)C3=O)[C@H]2C(=O)N1Cc1ccccc1", "Potency": "16.4 µM (active)"}
{"smiles": "CN(C(=O)c1ccccc1)c1nccnc1C#N", "activity change, negative = growth inhibition": "19.1% (inactive)"}
{"smiles": "CCOc1ccc(NC(=O)CN(C)C(=O)Cc2sc(C)nc2-c2ccc(F)cc2)cc1OCC", "activity change, negative = growth inhibition": "-19% (inactive)"}
{"smiles": "COc1cccc(-c2nc(Nc3ccncc3)c3ccccc3n2)c1", "Potency": "8.2 µM (active)"}
{"smiles": "CC(=O)Nc1ccc(N2CCOCC2)c(C(=O)Nc2cccc(C)c2)c1", "Potency": "13 µM (active)"}
{"smiles": "CCOC(=O)c1ccc(NC(=S)N2CCN(c3ccccn3)CC2)cc1", "activity change, negative = growth inhibition": "1.63% (inactive)"}
{"smiles": "CCc1c(Nc2ccccc2C)nc(N)[nH]c1=O", "activity change, negative = growth inhibition": "3.46% (inactive)"}
{"smiles": "O=C(CCn1c(=O)[nH]c2ccccc2c1=O)NCCCN1CCN(c2cccc(Cl)c2)CC1", "Potency": "20.6 µM (active)"}
{"smiles": "CS(=O)(=O)N1CCN(C(=O)c2cc3ccccc3oc2=O)CC1", "activity change, negative = growth inhibition": "1.63% (inactive)"}
{"smiles": "Cc1ccc2c(N)c(C(=O)c3ccccc3)sc2n1", "activity change, negative = growth inhibition": "-24.8% (inactive)"}
{"smiles": "CCN1CCN(C(=O)C2CCN(S(=O)(=O)c3cc(Cl)ccc3Cl)CC2)CC1", "activity change, negative = growth inhibition": "3.59% (inactive)"}
{"smiles": "Cc1cccc(OCC(=O)NCCNC(=O)c2cccnc2)c1", "activity change, negative = growth inhibition": "-1.32% (inactive)"}
